# Sampled rows, rich in hits. Any-hit rate of the full collection: about 1.8%.
# GSTO1 inh: blocks human GSTO1 in RBBP9 counter-screen | P78417 | recombinant GSTO1, activity-based probe fluorescence polarization | inhibition, % at 5.96 µM | 1.1% of 300,000 active | AID 1974;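 active = inhibition above the campaign mean inhibition plus 3 SD, cut at about 35% in these data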;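 also: 0% = GSTO1-1 with DMSO and 100% = wells lacking GSTO1-1 enzyme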
# Target sequence (P78417 whole entry, looked up): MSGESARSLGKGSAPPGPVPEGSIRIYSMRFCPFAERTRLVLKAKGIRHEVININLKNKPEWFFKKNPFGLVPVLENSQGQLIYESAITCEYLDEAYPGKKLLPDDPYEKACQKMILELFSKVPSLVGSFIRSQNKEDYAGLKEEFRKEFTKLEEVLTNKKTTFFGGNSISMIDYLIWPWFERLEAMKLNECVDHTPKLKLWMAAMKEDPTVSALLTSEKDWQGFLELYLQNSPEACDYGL
# PAD4 inh: PAD4 (human) enzyme inhibition; recombinant PAD4, RCA probe fluorescence polarization; inhibition, % at 6.36 µM; 0.41% of 330,000 active;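 active = percent inhibition above a cutoff equal to the mean of all tested compounds plus 3 SD, cut at about 15% in these data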;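 also: 0% = PAD4 with RCA probe and DMSO and 100% = probe without PAD4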
# PME-1 primary: blocks human protein phosphatase methylesterase 1; Q9Y570; recombinant PME-1, FP-Rh probe fluorescence polarization; inhibition, % at 5.9 µM; 0.53% of 320,000 active; AID 2130;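 active = inhibition above the campaign mean of all compounds plus 3 SD, cut at about 26% in these data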;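 also: competitive labeling of PME-1 active site by serine hydrolase directed probe; 0% = PME-1 with DMSO and 100% = wells lacking PME-1 enzyme; inhibitors block probe labeling so polarization falls and inhibition rises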
# LYPLA1 counter: blocks human lysophospholipase 1, a PME1 counter-screen; O75608; recombinant LYPLA1, FP-Rh probe fluorescence polarization; inhibition, % at 5.9 µM; 0.16% of 320,000 active; AID 2174;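 active = inhibition above the mean of all tested compounds plus 3 SD, set per campaign, cut at about 14% in these data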;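 also: inhibitors block serine hydrolase probe labeling of LYPLA1 so polarization falls; 0% = enzyme with DMSO and 100% = wells lacking LYPLA1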
# LYPLA2 counter: LYPLA2 (human) inhibition in PME1 counter-screen; inhibition, % at 5.9 µM; AID 2177; 0.38% of 320,000 active; recombinant LYPLA2, FP-Rh probe fluorescence polarization; O95372;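 active = inhibition above the screen-wide mean plus 3 SD, limit set per campaign, cut at about 26% in these data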;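 also: 0% = LYPLA2 with DMSO and 100% = wells lacking LYPLA2 enzyme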
# Target sequence (O95372 whole entry, looked up): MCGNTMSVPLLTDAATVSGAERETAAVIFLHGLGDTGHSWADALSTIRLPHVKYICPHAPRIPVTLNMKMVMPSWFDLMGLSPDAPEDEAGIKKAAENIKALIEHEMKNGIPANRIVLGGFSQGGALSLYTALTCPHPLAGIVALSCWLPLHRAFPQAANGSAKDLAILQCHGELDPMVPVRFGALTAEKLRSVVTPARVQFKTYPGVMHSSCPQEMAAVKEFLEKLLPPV
# Fam108B counter: Fam108B inhibition, counter-screen for RBBP9 inhibitors. recombinant Fam108B, FP-Rh probe fluorescence polarization. inhibition, % at 9.51 µM. 0.33% of 300,000 active. AID 1947;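 active = inhibition above the screen mean inhibition plus 3 SD, computed separately per campaign, cut at about 18% in these data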;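 also: inhibitors lower polarization as less probe binds the enzyme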
# Starred values were filed as active, the others as inactive; . = no result shown.
SMILES,GSTO1 inh,PAD4 inh,PME-1 primary,LYPLA1 counter,LYPLA2 counter,Fam108B counter
O=c1oc(-c2ccc(O)c(O)c2)cc2cccc(O)c12,.,-2.6,.,.,.,.
CCCCn1c2ccccc2c2nnc(SCC(=O)NC3=NN=C(c4ccccc4)CS3)nc21,-9.0,21.2*,1.7,2.5,-1.3,1.4
COc1cc(C(=O)NC(=S)N2CCN(C)CC2)cc(OC)c1OC,.,-2.6,.,.,.,.
Cc1cccc(OCCOC(=O)c2c(-c3ccccc3)noc2C)c1,-0.7,-1.7,-0.6,-4.7,-5.6,0.0
CCCc1cc(C(=O)Nc2cccc(C(C)=O)c2)no1,35.6*,5.0,-2.3,-2.9,4.1,-0.6
COc1ccc(Sc2ccccc2CN(C)C)cc1OC,9.7,1.6,-8.4,0.6,-0.1,2.1
CC1=C(C#N)C(=O)N(C2CCS(=O)(=O)C2)C(=O)/C1=C\c1ccc(C)o1 (stereo unspecified),35.8*,-1.9,-1.5,-1.0,-0.1,7.5
CCOC(=O)[C@@H]1[C@H]2COc3cc(OC)ccc3[C@H]2N2C(=O)N(c3ccc(C)cc3)C(=O)[C@]12C,.,-1.0,.,.,.,.
C=C1N(C)c2cc([N+](=O)[O-])c(N)cc2C1(C)C,36.1*,1.7,12.1,2.3,1.4,3.4
CCOC(=O)C(C)(C)N(Cc1cccc(C)c1)S(=O)(=O)c1ccc(Cl)c([N+](=O)[O-])c1,61.2*,-1.9,7.2,5.8,0.9,-2.5
COc1cccc(CN2CCN(S(=O)(=O)c3ccc(Cl)s3)CC2)c1,4.5,-4.5,6.6,-2.4,-4.7,5.8
O=C(CCc1nc2ccccc2c(=O)[nH]1)Nc1cccc(S(=O)(=O)N2CCCCC2)c1,2.8,-3.1,22.5,2.0,2.9,-4.4
CCCCN(CC)CCCNC(=O)c1cn(C)c2ccc(S(=O)(=O)N(C)C3CCCCC3)cc2c1=O,-6.3,-3.9,40.2*,1.0,6.6,4.0
CN(Cc1ccccc1)C(=O)COC(=O)c1cc2ccccc2oc1=O,.,4.4,.,.,.,.
Cc1ccc(S(=O)(=O)Nc2ccc(O)c3ncccc23)cc1,9.9,-4.0,0.5,-1.7,-2.8,1.2
O=C(O)C1=NN(c2ccccc2)C(=O)CC1,5.8,-6.0,-2.7,4.5,3.4,0.2
O=C(COC(=O)CCCN1C(=O)c2cccc3cccc(c23)C1=O)Nc1ccc(Cl)cc1,-5.2,2.2,30.3*,5.9,20.6,1.2
O=C(O)c1ccc(N/N=C/c2cn(Cc3ccccc3F)c3ccccc23)cc1,26.1,-4.1,28.9*,-1.2,3.2,17.0
O=C(CC1C(=O)NCCN1Cc1ccccc1C(F)(F)F)NCCN1CCOCC1 (stereo unspecified),1.0,-5.2,5.1,5.7,7.0,-6.6
Cc1cc2nc3c(=O)n(CCc4ccccc4)c(=O)[nH]c3nc2cc1N,36.7*,0.6,54.1*,-3.4,1.9,8.9
O=c1[nH]c2ccc(S(=O)(=O)N3CCN(Cc4ccccc4)CC3)cc2[nH]c1=O,34.9*,-3.4,1.0,-0.9,-0.1,1.1
NC(=O)c1nsc(C(=O)N(c2ccccc2)C(C(=O)NC2CCCCC2)c2ccc(O)cc2)c1N (stereo unspecified),-5.5,-3.1,-8.1,-3.0,-4.1,-3.0
O=C1CC(c2ccc(O)c(O)c2)Oc2c1ccc(O)c2O (stereo unspecified),44.0*,6.1,-4.5,-6.2,-11.9,6.3
O=C1c2ccccc2-c2c1cccc2C(=O)N1CCN(C(=O)c2ccco2)CC1,-4.8,10.1,2.7,3.3,-0.7,2.6
O=C(Nc1ccc(Nc2ccncc2)cc1)c1ccc([N+](=O)[O-])cc1,5.7,-1.8,3.7,2.1,7.5,3.1
SMILES,GSTO1 inh,PAD4 inh,PME-1 primary,LYPLA1 counter,LYPLA2 counter,Fam108B counter
Cc1ccc(NC(=O)CN2C(=O)S/C(=C\c3cccn3-c3cccc(C(=O)O)c3)C2=O)c(C)c1,-10.5,-5.4,-1.6,-5.4,30.2*,-33.0
Cc1ccc(OC(=O)c2sc(Cl)nc2C)cc1C,35.5*,3.6,-7.2,2.1,8.9,4.8
CCNc1ccc(Br)cc(C(=O)/C=C/c2c(Cl)cccc2Cl)c1=O,36.7*,-7.2,13.4,-3.4,4.9,17.9
Cc1cccc2cc(C#N)c(SCC#N)nc12,-1.8,-1.9,30.9*,-1.3,-7.7,4.1
O=c1cc(N=Nc2ccc(Cl)cc2)[nH]c(=O)[nH]1,47.3*,1.3,1.6,0.9,-0.9,-0.3
CC(=O)Nc1ccc2c(c1)C(=O)c1ccccc1C2=O,4.5,1.5,7.8,-1.0,0.0,6.5
COc1ccc(NC(=O)CSc2nnc(-c3ccco3)c(-c3ccco3)n2)cc1OC,13.8,-7.2,4.8,1.1,0.8,1.5
COc1cc(C(=S)N2CCN(c3ccccc3Cl)CC2)cc(O)c1O,37.0*,-2.0,-1.2,-5.7,-5.4,-1.3
O=S(=O)(Nc1ccc(O)c2ccccc12)c1ccc(Br)cc1,61.3*,18.7*,4.1,-4.1,-1.4,-1.2
CSc1ncccc1C(=O)OCC(=O)Nc1nc(C)c(Cl)cc1Cl,.,-4.0,.,.,.,.
CN(CC(=O)Nc1cccc(F)c1)C(=O)c1cc(-c2ccco2)nc2ccccc12,21.7,-7.4,-6.5,-5.2,-3.8,4.7
COc1ccc(-c2cc(-c3ccc(Cl)cc3)n[nH]2)c(O)c1,3.5,-4.9,41.9*,-11.7,-0.6,2.6
Cc1cc(C(=O)CSc2ncccn2)c(C)n1-c1cccc(F)c1,1.1,-2.7,-0.7,3.7,2.1,-1.4
O=C(Oc1ccccc1O)c1cccc2ccccc12,58.9*,-0.1,-1.3,-2.1,2.1,1.7
COc1cc(CNC(C)c2ccccc2)cc(Br)c1OCc1ccccc1 (stereo unspecified),-9.2,1.1,1.0,1.0,6.6,-6.6
COc1cc(/C=C2\CCC/C(=C\c3ccc(O)c(OC)c3)C2=O)ccc1O,8.0,3.7,26.1*,-7.1,-5.9,13.5
Cc1ccc(-c2cc[n+](Cc3ccccc3)cc2)cc1,2.9,-1.8,-1.4,0.4,-1.7,2.7
CCCSc1ccc([C@H]2N[C@@](CC(C)C)(C(=O)OC)[C@H]3C(=O)N(CC)C(=O)[C@@H]23)cc1,.,2.5,.,.,.,.
CCN(CC(=O)Nc1c(F)cccc1F)C(=O)CCc1ccc(OC)cc1,4.2,3.2,41.4*,-1.4,-1.6,-1.5
CCOc1ccc(/C=C2\CCCc3c2nc2ccccc2c3C(=O)O)cc1OC,4.7,26.8*,3.9,7.5,5.6,10.5
CCOc1ccccc1NC(=O)COC(=O)C(Cc1ccccc1)NC(=O)c1ccco1 (stereo unspecified),.,-2.6,5.9,1.4,3.7,.
Cc1ccc(/C=N/Nc2ccnc3cc(Cl)ccc23)c(C)c1,-9.1,-0.2,35.0*,0.8,3.6,15.9
CCNc1ccc(Br)cc(C(=O)/C=C/c2ccc3c(c2)OCO3)c1=O,53.2*,6.5,6.8,1.7,22.9,9.3
CC(Oc1c(Cl)cccc1Cl)C1=NCCN1 (stereo unspecified),2.6,0.6,-1.0,0.5,1.5,0.6
COc1cc(OC)cc(-c2nnc(Sc3ccc(C=O)cc3[N+](=O)[O-])o2)c1,17.9,26.5*,5.4,-0.8,10.1,13.7

# Source: PubChem
